# Screens: PubChem, National Center for Advancing Translational Sciences (NCATS)
# AmpC inh no detg: blocks E. coli AmpC beta-lactamase in detergent-free assay. P00811. AmpC nitrocefin hydrolysis, absorbance 480 nm, 0.0001% Triton. Potency, µM (titrated, usually from 57.1 µM), inactives show at the top dose activity change, negative = inhibition, hits mostly inhibitors. 0.52% of 330,000 active;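 note: plate controls were no compound for no effect and no enzyme for full effect; nearly all actives have a fitted effect of over 20% in size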
# Target sequence (P00811 whole entry, looked up): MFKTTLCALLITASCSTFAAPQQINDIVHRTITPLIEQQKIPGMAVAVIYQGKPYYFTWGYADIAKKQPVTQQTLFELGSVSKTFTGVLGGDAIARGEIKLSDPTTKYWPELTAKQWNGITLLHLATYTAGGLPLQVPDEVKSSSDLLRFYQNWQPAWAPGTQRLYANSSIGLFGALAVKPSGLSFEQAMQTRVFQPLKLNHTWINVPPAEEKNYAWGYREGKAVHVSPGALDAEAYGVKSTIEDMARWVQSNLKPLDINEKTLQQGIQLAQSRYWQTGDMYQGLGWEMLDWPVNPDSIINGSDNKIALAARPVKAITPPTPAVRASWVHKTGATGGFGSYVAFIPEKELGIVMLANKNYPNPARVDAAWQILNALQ
#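 AmpC (5.3 nM in the dispensed reagent) in 20 mM phosphate pH 7.0 with 0.01% (detergent screen) or 0.0001% Triton X-100 was preincubated with compounds for 15 min at room temperature. Nitrocefin was then added from an 800 uM solution, and hydrolysis was followed at 480 nm.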
# Sm TGR block: blocks Schistosoma mansoni thioredoxin glutathione reductase | Q962Y6 | purified TGR, DTNB reduction, TNB absorbance 405 nm | Potency, µM (top dose mostly 114 µM), for inactives: at the highest dose activity change, negative = inhibition, hits mostly inhibitors | 3% of 360,000 active | AID 485364; note: nearly all actives have a fitted effect of over 60% in size
#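 TGR 20 nM + NADPH 100 uM (dispensed conc.), cpd preinc 15 min RT; start with NADPH (500 uM addition) then DTNB (15 mM addition). Kinetic TNB absorbance, 405 nm filter. Four-parameter Hill fit across titration.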
# AmpC detergent: AmpC beta-lactamase inhibition with detergent present; P00811; 0.041% of 370,000 active; Potency, µM (highest dose often 114 µM), inactives show at the highest dose activity change, negative = inhibition, actives largely listed as inhibitors; AmpC hydrolysis of nitrocefin, absorbance 480 nm, 0.01% Triton;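 note: 0% = no-compound wells and -100% = no-enzyme wells; nearly all actives have a fitted effect of over 25% in size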
#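 20 mM phosphate pH 7.0 + 0.01% (detergent screen) or 0.0001% Triton X-100; 5.3 nM AmpC reagent; cpd preinc 15 min RT; nitrocefin (800 uM stock) to start; A480 q20 s × 4 min; Activity was normalised to no-enzyme and no-compound control wells.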
# An asterisk follows results filed as active; ? = inconclusive; . = no result given; [ ] = dose if it differs, or a comment. This is a sample that favours compounds with a hit; in the whole collection about 3.3% have one here. Calls come from the whole dose curve; as a rule, active = well fitted curve in the direction sought with a large enough effect; inconclusive = small, poorly fitted or top-dose-only effect, or another doubt; inactive = no such curve, though single readings can be large; an effect the other way counts as inactive or inconclusive. Unless noted, % is set by controls: 0 for no effect and ±100 for the full control effect; potency is the fitted concentration of half-maximal effect.
SMILES,AmpC inh no detg,Sm TGR block,AmpC detergent
Cc1ncc(N=Nc2ccc(F)cc2)c(-c2ccc(Cl)cc2)n1,0.4µM*,-5%,1%
c1ccc(Oc2c3ccccc3nc3ccccc23)cc1,-21%,5µM*,-9%
Cc1cc(C)cc(NC(=S)NCc2ccc3[nH]c4c(c3c2)CCCC4)c1,32µM*,-12%,-7%
CCCCCCC(=O)N(O)C1CC(=O)N(c2ccc(Cl)cc2)C1=O (configuration not stated),-52%,0.56µM*,-14%
C#CCOCCOCCOCCNc1nc(N2CCN(C(=O)CCCCCCCCCCNC(=O)[C@H]([C@@H](C)CC)n3cc(CCCCCN)nn3)CC2)nc(N2CCN(C(=O)CCCCCCCCCCNC(=O)[C@@H]([C@H](C)O)n3cc(C)nn3)CC2)n1,295%,-29%,12%
Cn1c(-c2ccc(Br)o2)nc2cc(Br)ccc21,-19%,13µM*,-13%
O=C(NCc1ccco1)c1cccc2ccccc12,-23%,-9%,?
NS(=O)(=O)c1ccc(CCNC(=O)CCCn2c(=O)[nH]c3ccc(Br)cc3c2=O)cc1,-18%,3%,?
CCN(CC)CCNC(=O)c1ccc(NC(=O)c2cccc(-n3cnnn3)c2)cc1,-25%,0%,-19%
NC(=O)Cc1ncc(C(F)(F)F)cc1Cl,-17%,6%,2%
Cc1cc(-c2ccccc2)nc2c(Br)c(=O)[nH]n12,-53%,45µM*,?
CCOC(=O)n1c(=O)oc2ccc(Cl)cc21,-11%,0%,0%
CC(=O)c1ccc(NC(=O)CSc2nc(-c3ccccc3C)nc3c2c(=O)n(C)c(=O)n3C)cc1,.,50µM*,7%
Oc1ccc(N=Cc2ccc(OCc3ccccc3)cc2)cc1,-26%,4µM*,2%
COc1ccc2c(CC(=O)OCC(=O)Nc3ccc(S(N)(=O)=O)cc3)coc2c1,10µM*,-10%,-8%
COc1ccc(C(=O)C(O)C(c2ccc(C)cc2)N2CCOCC2)cc1OC (configuration not stated),9%,-5%,-2%
Fc1ccc(NC(=S)Nc2cccnc2)cc1,-20%,.,-1%
O=C1C(Nc2cccc(O)c2)=C(N2CCCCC2)C(=O)c2ccccc21,-50%,10µM*,?
O=C(CC1C(=O)NCCN1Cc1ccccc1C(F)(F)F)NC1CCCC1 (configuration not stated),15%,40µM*,?
O=C(CSc1nnc(-c2ccco2)o1)c1ccccc1,-38%,25µM*,?
Cc1cccc(C)c1NC(=O)CCS(=O)(=O)c1ccc2c(c1)CC(C)N2C(=O)C1CC1 (configuration not stated),.,-10%,4%
COc1cccc(C(=O)Nc2ccccc2SCc2cc(=O)c3cccc(C)c3[nH]2)c1,.,62%,19%
O=C(CNS(=O)(=O)c1ccc(F)c(Cl)c1)N1CCCC1,-6%,2%,-3%
OC(COc1cccc2ccccc12)CN1CCN(c2ccccc2)CC1 (configuration not stated),58%,23%,9%
COCCN(C(=O)COC(=O)CCOc1ccccc1)c1c(N)n(Cc2ccccc2)c(=O)[nH]c1=O,39%,0%,-15%
SMILES,AmpC inh no detg,Sm TGR block,AmpC detergent
Cc1cccn2c(=O)c3cc(C#N)c(=NC(=O)c4ccco4)n(Cc4ccco4)c3nc12,-19%,?,1%
Cc1ccc(S(=O)(=O)N2CCN(Cc3ccc4c(c3)OCO4)CC2)cc1,.,2%,21%
COc1ccc(NC(=O)CNS(=O)(=O)c2ccccc2)cc1Cl,0.63µM*,4%,-3%
Cc1ccc(C2C(C(=O)c3cccs3)=C(O)C(=O)N2CCN2CCOCC2)o1 (configuration not stated),0%,20µM*,?
CC(=O)Nc1ccc(C(=O)NC(CC(=O)O)c2ccc(Cl)cc2)cc1 (configuration not stated),-12%,-3%,-5%
NC(=O)[C@@H]1CCCN1C(=O)c1ccc2nc(Cc3cccc(Cl)c3)oc2c1,9%,-12%,1%
O=C(O)c1ccccc1Nc1cccc(OCc2ccc3ccccc3n2)c1,-25%,-24%,-10%
Cc1ccc(Oc2ncccc2C(=O)NCC(=O)O)cc1,-1%,25%,7%
COc1cccc(CNS(=O)(=O)c2ccc(S(=O)(=O)N3CCCC3)cc2)c1,156%,45µM*,-2%
Cc1ccc(-n2c(=O)c3cc4c(=O)n(-c5ccc(C)c(C)c5)c(=O)c4c(C(=O)c4ccc(C(=O)O)cc4)c3c2=O)cc1C,-9%,-9%,3%
Cc1ccc(NC(=O)CSc2nn(-c3ccc(Cl)cc3)c(=S)s2)cc1S(=O)(=O)N(C)C,-54%,-5%,11%
COc1ccc(NC(=O)CSc2nnc(-c3ccccc3)n2Cc2ccco2)c(OC)c1,15%,-21%[11.4 µM],-4%
CC(NC(=O)c1nn(C)c2c1CS(=O)(=O)c1ccccc1-2)c1ccccc1 (configuration not stated),-25%,-8%,-9%
COC(=O)[C@@H]1C[C@H]2CC[C@H](O)C[C@H]2N1Cc1ccccc1OC(=O)c1cccs1,8%,?,-1%
COc1ccc([C@]23Cc4cc(C#N)ccc4C(O2)c2c(cc(-c4ccccc4)oc2=O)O3)cc1,?,-23%[22.9 µM],-12%[22.9 µM]
Cc1onc(-c2c(F)cccc2Cl)c1C(=O)NCc1ccc(F)cc1,-26%,13%,7%
Cc1ccc(C)c(NC(=O)C2=CCN(S(=O)(=O)c3ccc(F)cc3)CC2)c1,3%,1%,?
O=C(CCCn1c(=O)c2sccc2n(Cc2cc(=O)n3ccccc3n2)c1=O)NCc1ccco1,40µM*,-34%,?
O=C(NC(=S)Nc1cccc(S(=O)(=O)NC2=NCCC2)c1)c1cc(-c2ccco2)nc2ccccc12,-26%,13µM*,-4%
Cc1cc(C(=O)NCC(=O)O)c(C)o1,-3%,0%,-6%
Cc1ccc(N2C(=O)NC(=O)/C(=C/c3ccc(OC(=O)c4cccs4)cc3)C2=O)cc1,-49%,35µM*,-1%
Cc1cccc(NC(=O)c2cccc(N3C(=O)C4C5C=CC(C6CC56)C4C3=O)c2)c1 (configuration not stated),-8%,-21%,?
O=C(O)c1ccc(OCc2ccc(C(=O)O)o2)cc1,-6%,-10%,-3%
CC(C)(C)NC(=O)Nc1ccc(Br)cc1,-21%,15%,0%
CCOc1cc(C(=O)N2CC(=O)Nc3ccc(C)cc3C2c2ccccc2)cc(OCC)c1OCC (configuration not stated),.,5%,2%
SMILES,AmpC inh no detg,Sm TGR block,AmpC detergent
O=C(/C=C/Sc1ccccc1)c1ccccc1,-21%,10µM*,-2%
CC(C)CC(=O)Nc1ccc2nc(SCC(=O)N3CCc4ccccc43)sc2c1,.,0%,0%
CCCCCCCCSc1nnc(/N=C/N(C)C)s1,6%,-4%,1%
COC(=O)Nc1sc2c(c1C(=O)N1CCOCC1)CCC(C)C2 (configuration not stated),-6%,45µM*,?
O=C1NCCCC2c3cc(O)c4ccccc4c3OC12N1CCCCC1 (configuration not stated),8%,2µM*,-6%
Cc1ccc(-c2csc(N(CCO)CCCn3c(C(F)(F)F)nc4ccccc43)n2)cc1,30%,-4%,0%
CCOC(=O)c1c(NC(=O)COC(=O)Cc2n[nH]c(=O)c3ccccc23)sc(C(=O)NC)c1C,-7%,.,.
